# Compound activity deposited in PubChem BioAssay by National Center for Advancing Translational Sciences (NCATS).
# L3MBTL1 block: qHTS Assay for the Inhibitors of L3MBTL1. Lethal(3)malignant brain tumor-like protein 1 (Homo sapiens), Q9Y468. AlphaScreen L3MBTL1–H3K9me1 peptide binding. Potency, µM (doses to about 57.1 µM), inactives show top-dose activity, negative = inhibition, most hits filed as inhibitors. 230,000 tested, 0.66% active; further: on the % scale 0 is the no-effect control and ±100 the full control effect; nearly all actives have a fitted effect of over 60% in size
#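 AlphaScreen assay: L3MBTL1 (50 nM final) was preincubated 30 min at room temperature with biotinylated H3(1-15)K9me1 peptide (75 nM final), then 30 min with library compounds; streptavidin donor and nickel chelate acceptor beads (10 ug/mL final) added, 30 min dark.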
# JMJD2A Tudor inh: qHTS Assay for Inhibitors of JMJD2A-Tudor Domain; Potency, µM (doses to about 114 µM), inactives show top-dose activity change, negative = inhibition, actives largely listed as inhibitors; AlphaScreen JMJD2A-Tudor / H3K4me3 peptide binding; 390,000 tested, 4.4% active; AID 504339, 2011; further: on the % scale 0 is the no-effect control and ±100 the full control effect; nearly all actives have a fitted effect of over 50% in size
# Target sequence (O75164 whole entry, looked up, the tested form may be a part): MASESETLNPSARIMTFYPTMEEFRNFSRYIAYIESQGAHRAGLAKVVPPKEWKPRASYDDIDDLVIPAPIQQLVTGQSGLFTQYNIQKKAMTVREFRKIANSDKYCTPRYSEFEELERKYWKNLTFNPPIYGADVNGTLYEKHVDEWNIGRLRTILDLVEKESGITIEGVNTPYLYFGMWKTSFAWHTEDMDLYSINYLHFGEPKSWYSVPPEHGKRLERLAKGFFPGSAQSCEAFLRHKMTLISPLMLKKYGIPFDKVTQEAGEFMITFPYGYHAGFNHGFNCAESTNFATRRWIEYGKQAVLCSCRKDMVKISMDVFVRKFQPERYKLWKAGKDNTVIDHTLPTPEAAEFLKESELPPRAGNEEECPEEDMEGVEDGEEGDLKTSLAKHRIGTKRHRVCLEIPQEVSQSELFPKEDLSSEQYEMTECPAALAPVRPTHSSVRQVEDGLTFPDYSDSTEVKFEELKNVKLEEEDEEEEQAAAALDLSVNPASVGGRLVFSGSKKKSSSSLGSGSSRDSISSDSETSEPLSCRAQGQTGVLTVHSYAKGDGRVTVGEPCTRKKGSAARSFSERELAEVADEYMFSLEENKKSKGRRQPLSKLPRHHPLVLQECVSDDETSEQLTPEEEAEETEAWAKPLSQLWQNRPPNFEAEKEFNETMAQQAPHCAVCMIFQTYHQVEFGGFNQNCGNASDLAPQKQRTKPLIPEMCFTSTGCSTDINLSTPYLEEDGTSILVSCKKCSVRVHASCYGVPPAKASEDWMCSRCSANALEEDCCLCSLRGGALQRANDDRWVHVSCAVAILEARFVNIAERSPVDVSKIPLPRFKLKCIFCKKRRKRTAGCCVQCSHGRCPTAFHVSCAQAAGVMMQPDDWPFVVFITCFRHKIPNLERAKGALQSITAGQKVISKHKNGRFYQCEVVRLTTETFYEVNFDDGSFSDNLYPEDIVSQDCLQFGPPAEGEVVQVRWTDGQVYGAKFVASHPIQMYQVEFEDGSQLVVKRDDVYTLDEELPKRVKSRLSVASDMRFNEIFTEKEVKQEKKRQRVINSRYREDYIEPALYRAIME
# VDR inh: Inhibitors of the vitamin D receptor (VDR): qHTS; Vitamin D3 receptor (Homo sapiens), P11473; VDR-SRC2-3 peptide fluorescence polarization, 2 h; Potency, µM, for inactives: max response, negative = inhibition, usual class: inhibitors; 400,000 tested, 0.93% active; AID 504847, 2011; further: on the % scale 0 is the no-effect control and ±100 the full control effect
#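 Signal is fluorescence polarization, reporting how far test compounds block the interaction of VDR with the SRC2-3 coregulator peptide after a 2 h room-temperature incubation.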
# PLK1 PBD inh: qHTS for Inhibitors of PLK1-PDB (polo-like kinase 1 - polo-box domain): Primary Screen; Serine/threonine-protein kinase PLK1 (Homo sapiens), P53350; Plk1 PBD binding of FITC phosphopeptide, fluorescence polarization; Potency, µM, without a hit: max response, negative = inhibition, usual class: inhibitors; 360,000 tested, 2.8% active; AID 720504, 2013; further: series mostly up to about 57 µM; on the % scale 0 is the no-effect control and ±100 the full control effect; nearly all actives have a fitted effect of over 65% in size
# BAZ2B block: qHTS Assay for Inhibitors of BAZ2B; 360,000 tested, 4.4% active; AID 504333, 2011; Bromodomain adjacent to zinc finger domain protein 2B (Homo sapiens), Q9UIF8; AlphaScreen BAZ2B-H3K14Ac peptide displacement; Potency, µM (top dose mostly 114 µM), without a hit: at the top dose activity change, negative = inhibition, most hits filed as inhibitors; further: on the % scale 0 is the no-effect control and ±100 the full control effect; nearly all actives have a fitted effect of over 60% in size
#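 Protein-peptide AlphaScreen: BAZ2B 50 nM, b-H3K14Ac 50 nM, 1x PBS pH 7.4 + 0.01% Tween-20. Preincubation 30 min RT; cpd 30 min RT (top 110 uM); beads 20 min RT, light-protected.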
# HP1b chromo inh: HTS for Inhibitors of HP1-beta Chromodomain Interactions with Methylated Histone Tails | Chromobox protein homolog 1 (Homo sapiens), P83916 | AlphaScreen HP1-beta / biotin-H3K9me3 peptide binding | Potency, µM (top dose mostly 114 µM), for inactives: at the top dose activity change, negative = inhibition, actives largely listed as inhibitors | 390,000 tested, 0.56% active; further: nearly all actives have a fitted effect of over 70% in size
#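 HP1-beta protein (50 nM final) preincubated 30 min at room temperature with biotinylated H3(1-18)K9me3 peptide (50 nM) in PBS pH 7.4, 0.01% Tween-20, then compound added for 30 min. AlphaScreen streptavidin donor/nickel chelate acceptor beads (10 ug/mL final), 30 min dark, luminescence read.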
# * hit, by the source's call; ? = inconclusive; / = not tested or not shown; ! = not confirmed by another sample; [ ] = dose if it differs, or a comment. Hits are enriched below; roughly 6.9% of the tested compounds scored in any of these assays. The call rests on the fitted dose curve; in most records, active means well fitted curve in the direction sought with a large enough effect; inconclusive means small, poorly fitted or top-dose-only effect, or another doubt; inactive means no such curve, though single readings can be large; an effect the other way counts as inactive or inconclusive. Potency means the concentration at half of the fitted maximal effect.
SMILES,L3MBTL1 block,JMJD2A Tudor inh,VDR inh,PLK1 PBD inh,BAZ2B block,HP1b chromo inh
COc1ccccc1-c1cc(C(F)(F)F)nc(S(=O)(=O)CCCC(=O)N2CCCCC2C)n1 (stereo unspecified),-1.9%,-9.7%,31.6µM*,?,1.4%,73.2%
CN(Cc1ccco1)c1ncnc2ccc(-c3ccc4c(c3)OCO4)cc12,-5.7%,?,39.8µM*!,/,-10.5%,1.4%
O=C(COc1ccccc1)NCC(c1cccs1)S(=O)(=O)c1ccc(Cl)cc1 (stereo unspecified),/,17.8µM*,5.3%,/,-11.0%,14.1µM*
CC1=CC(c2ccc(Cl)cc2)n2nc(NC(=O)c3ccccc3)nc2N1 (stereo unspecified),/,-30.1%,4.8%,-9.7%,56.2µM*,54.1%
CC1CCN(c2ccc3c(c2)S(=O)(=O)c2cccc(C(=O)NCc4ccc(F)cc4)c2C3=O)CC1,19.5%,-10.7%,-13.6%,84.4µM*,-4.2%,23.7%
O=C(c1ccncc1)N1CCN(C(=O)c2cccc3ccccc23)CC1,-0.5%,-10.8%,7.1%,-5.3%,-19.3%,39.1%
Cc1[nH]n(-c2ccccc2)c(=O)c1/C=N/NC(=O)c1cccc(F)c1,/,79.4µM*,-2.0%,-5.6%,79.4µM*,45.4%
O=C1C2CCCN2C(c2ccc(F)cc2)N1c1nccs1 (stereo unspecified),1.1%,20µM*,-13.2%,-13.5%,?,19.5%
O=C(NCCCc1cnc[nH]1)NCCCN(Cc1ccc(Cl)c(Cl)c1)c1ccc(Br)cn1,/,50.1µM*,/,/,/,/
COc1cc(C2/C(=C(\O)c3ccc4c(c3)OCCO4)C(=O)C(=O)N2Cc2ccccc2)ccc1O (stereo unspecified),/,-31.7%,11.1%,-17.3%,50.1µM*,2.6%
CCOC(=O)c1c(C)oc2ccc(N(C(C)=O)S(=O)(=O)c3c(C)cc(C)cc3C)cc12,/,-11.1%,-1.5%,/,3.2%,15.5%
Fc1ccc(Cc2nnc(-c3cccs3)o2)cc1,?,4.9%,-4.9%,-2.2%,6.3%,49.7%
O=C(COC(=O)Cc1ccc(Cl)cc1)Nc1ccc2[nH]c(=O)[nH]c2c1,28.1%,-9.0%,-3.1%,-0.9%,?,14.9%
O=C(c1ccco1)N1CCN(CC2CC3C=CC2C3)CC1 (stereo unspecified),-0.9%,1.41µM*,9.0%,-0.2%,50.1µM*,-62.7%
Cc1ccc2oc(=O)c3cc(C(=O)NCCN4CCN(C)CC4)sc3c2c1,35.5µM*,-11.3%,-16.6%,2.7%,12.1%,41.6%
COc1ccc(NC(C)=O)cc1NC(=O)CSc1nnc(C2CCCCC2)n1N,/,-1.5%,-2.3%,-7.4%,-11.8%,46.6%
Cc1cccc(-n2ccnc2SCC(=O)Nc2cccc3ccccc23)c1,/,31.6µM*,4.4%,/,15.8µM*,?
CS(=O)(=O)c1ccc2nc(N)sc2c1,-4.9%,5.0%,-7.5%,-14.8%,-4.4%,25.7%
CC(C)CC(=O)N1CCN(Cc2ccc3ccccc3c2)CC1,2.9%[2.29 µM],25.1µM*,-14.3%,-20.2%,?,?
CCOC(=O)N1CCc2c(sc(NCc3sccc3C)c2C(=O)Nc2cc(Cl)ccc2OC)C1,/,?,7.1%,/,-36.3%,-23.7%
O=[N+]([O-])c1cc([N+](=O)[O-])c2nonc2c1Nc1ccccc1O,/,-18.1%,-10.1%,-3.1%,-21.2%,21.7%
CN(C)c1ccc(C(CNC(=O)c2ccccc2Br)c2c[nH]c3ccccc23)cc1 (stereo unspecified),?,-21.4%,-9.2%,3.9%,14.1µM*,24.5%
CCOc1ccc(C2c3c(oc4ccc(C)cc4c3=O)C(=O)N2CCCN(C)C)cc1 (stereo unspecified),/,-2.2%,-0.2%,/,4.6%,21.4%
CCOc1ccc2nc(NC(=O)Nc3ccccc3)sc2c1,/,-22.1%,3.4%,-4.2%,0.6%,35.5%
CN(CC(=O)Nc1ccc(Cl)c(Cl)c1)C1CCCCC1,9.8%,22.4µM*,3.4%,5.8%,-28.1%,?
SMILES,L3MBTL1 block,JMJD2A Tudor inh,VDR inh,PLK1 PBD inh,BAZ2B block,HP1b chromo inh
CCOC(=O)N1CCN(C(=O)C[C@@H]2C[C@@]3(C(=O)OC)CCCCC=C3N(CCc3ccc(OC)c(OC)c3)C2=O)CC1,/,/,/,-0.1%,/,/
O=C(NC1CCCCC1)C(C1CC1)n1c(=O)c(-c2cc3ccccc3[nH]2)nc2ccccc21 (stereo unspecified),/,/,/,-6.6%,/,/
CSc1ccc(CN2CCN(Cc3ccc([N+](=O)[O-])cc3)CC2)cc1,-5.1%,?,-14.6%,6.1%,28.2µM*,?
COc1ccc(Cn2c(C(=O)O)c(CNCc3ccco3)c3ccc(OC)cc32)cc1,/,-28.9%,-6.7%,/,?,15.4%
COc1cccc(-c2sc3ccc(OC)cc3c2-c2ccc(OCCN(C)C)cc2)c1,-13.2%,28.2µM*,-17.3%,-3.7%,/,?
CC(=O)NC12CC3CC(C1)CC(C(=O)N1CCN(S(=O)(=O)c4ccc(C(C)C)cc4)CC1)(C3)C2,5.8%,-6.8%,-9.6%,-5.8%,-3.8%,37.2%
CCCNC(=O)NNC(=O)c1ccc(F)cc1,17.3%,?,?,23.8µM*,-8.2%,-11.7%
O=[N+]([O-])c1ccc(N/N=C/c2sc(N3CCOCC3)nc2-c2ccccc2)c(S(=O)(=O)Nc2ccccc2Cl)c1,-16.6%,-32.4%,-0.8%,?,?,-9.4%
CCN1CCN(CCOCCOc2ccccc2)CC1,-18.9%,17.8µM*,-3.5%,-3.4%,79.4µM*,?
N#CC1(NC(=O)CN2C(=O)c3ccc([N+](=O)[O-])cc3C2=O)CCCCC1,7.6%,4.1%,-5.8%,-2.8%,6.0%,16.4%
Cn1c(=O)c2cccnc2c(=O)n1C,/,/,/,5.1%,/,/
Cc1ccccc1Nc1c(-c2cccnc2)nc2ccccn12,/,-6.6%[11.4 µM],7.9%,-7.1%,-31.1%,37.7%
COc1cc(CN(C(=O)c2oc3ccccc3c2C)C2CCS(=O)(=O)C2)cc(OC)c1OC (stereo unspecified),/,6.2%,5.3%,/,-4.6%,32.5%
O=C(O)c1cc(N2C(=O)C=CC2=O)cc(N2C(=O)C=CC2=O)c1,/,2.24µM*,?,2.67µM*,/,5.62µM*
COc1ccc(CNS(=O)(=O)c2cc(CN3C(=O)c4cccnc4C3=O)ccc2OC)cc1,/,-11.7%,-8.2%,-6.9%,?,22.3%
c1nc(NC2CCNCC2)c2cc(-c3ccoc3)ccc2n1,/,/,20µM*,/,/,/
COc1cc2c(cc1OC)CN(CCC(=O)c1ccc(Br)cc1)CC2,-4.0%,?,70.8µM*,4.74µM*,-23.5%,-13.2%
CN(C)c1ccc2c(c1[N+](=O)[O-])Cc1ccccc1-2,/,15.8µM*,0.8%,-1.2%,/,?
CC(C)NC(=O)N(C)C[C@H]1Oc2c(NC(=O)Cc3ccccc3)cccc2C(=O)N([C@H](C)CO)C[C@@H]1C,3.7%,?,?,26.7µM*,/,1.5%
O=C(O)CCN1C(=O)C2C3CC(C2C1=O)C1C(c2ccccc2)c2sc(=O)n(-c4ccccc4)c2SC31 (stereo unspecified),/,-7.9%,?,42.3µM*,?,-11.1%
Cc1nnc2c(Nc3cccc(O)c3)nc3ccccc3n12,/,-32.5%,5.0%,/,?,31.0%
O=C(O)CSc1ncnc2nc[nH]c12,/,-18.3%,4.8%,-5.1%,-2.3%,33.9%
